# PMC8384837, “Expanding the binding specificity for RNA recognition by a PUF domain”
# Substitutions are numbered along the chain they refer to.
# Experiments:
# Assay in all cases: yeast three-hybrid, YBZ-1, SC-Leu-His + 0.5 mM 3-AT, 4 days
# Details in all cases: tags: N-Gal4 AD-HA kept; label: inside an RPR1-promoter hybrid RNA with tandem MS2 sites; ssRNA
# PUM1 PUF domain R1-RRK = PUM1 PUF domain R1-RRK (Homo sapiens, UniProt Q14671 828-1176, S863R;Q867K)
# In short: (§1)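 A centromeric plasmid in strain YBZ-1 co-expressed Pumilio-1 PUF domain libraries, randomized at the three base-contacting residues of each repeat, with matching RNA elements; the strain carries a LexA–MS2 coat fusion and a HIS3 reporter. After four days on SC-Leu (input) or SC-Leu-His + 0.5 mM 3-AT (selection), the repeat regions were PCR-amplified and Illumina-sequenced. The interaction score is the log change in variant frequency from input to selection, using log2 and a pseudocount of 1 where absent.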
# PUM1 PUF domain R1-KFR = PUM1 PUF domain R1-KFR (Homo sapiens, UniProt Q14671 828-1176, S863K;R864F;Q867R)
# In short: as §1
# PUM1 PUF domain R1-TVR = PUM1 PUF domain R1-TVR (Homo sapiens, UniProt Q14671 828-1176, S863T;R864V;Q867R)
# In short: as §1
# PUM1 PUF domain R4-NFS = PUM1 PUF domain R4-NFS (Homo sapiens, UniProt Q14671 828-1176, H972F;Q975S)
# In short: as §1
# PUM1 PUF domain R6-GFA = molecular target: T1, PUM1 PUF domain R6-GFA (Homo sapiens, UniProt Q14671 828-1176, N1043G;Y1044F;Q1047A)
# T1 sequence: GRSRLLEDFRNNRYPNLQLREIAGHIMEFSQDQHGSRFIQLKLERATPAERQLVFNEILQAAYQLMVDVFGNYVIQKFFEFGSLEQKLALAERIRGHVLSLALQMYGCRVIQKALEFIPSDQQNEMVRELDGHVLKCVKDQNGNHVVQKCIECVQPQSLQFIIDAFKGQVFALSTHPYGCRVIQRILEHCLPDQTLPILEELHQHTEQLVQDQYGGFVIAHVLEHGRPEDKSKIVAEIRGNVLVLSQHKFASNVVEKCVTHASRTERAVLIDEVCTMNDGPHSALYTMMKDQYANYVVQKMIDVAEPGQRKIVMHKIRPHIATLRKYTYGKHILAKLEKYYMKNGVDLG
# In short: as §1
# PUM1 PUF domain R6-MYS = molecular target: T2, PUM1 PUF domain R6-MYS (Homo sapiens, UniProt Q14671 828-1176, N1043M;Q1047S)
# T2 sequence: T1 sequence with G216M, F217Y, A220S
# In short: as §1
# PUM1 PUF domain R5-PMG = PUM1 PUF domain R5-PMG (Homo sapiens, UniProt Q14671 828-1176, C1007P;R1008M;Q1011G)
# In short: as §1
# PUM1 PUF domain R8-RHE = PUM1 PUF domain R8-RHE (Homo sapiens, UniProt Q14671 828-1176, N1122R;Y1123H;Q1126E)
# In short: as §1
# PUM1 PUF domain R8-RWG = PUM1 PUF domain R8-RWG (Homo sapiens, UniProt Q14671 828-1176, N1122R;Y1123W;Q1126G)
# In short: as §1
# PUM1 PUF domain R8-CHP = PUM1 PUF domain R8-CHP (Homo sapiens, UniProt Q14671 828-1176, N1122C;Y1123H;Q1126P)
# In short: as §1
# PUM1 PUF domain R4-ERC = PUM1 PUF domain R4-ERC (Homo sapiens, UniProt Q14671 828-1176, N971E;H972R;Q975C)
# In short: as §1
# PUM1 PUF domain R3-CPG = PUM1 PUF domain R3-CPG (Homo sapiens, UniProt Q14671 828-1176, R936P;Q939G)
# In short: as §1
# PUM1 PUF domain R8-RQR = PUM1 PUF domain R8-RQR (Homo sapiens, UniProt Q14671 828-1176, N1122R;Y1123Q;Q1126R)
# In short: as §1
# PUM1 PUF domain R5-RNE = PUM1 PUF domain R5-RNE (Homo sapiens, UniProt Q14671 828-1176, C1007R;R1008N;Q1011E)
# In short: as §1
# PUM1 PUF domain R3-LSR = PUM1 PUF domain R3-LSR (Homo sapiens, UniProt Q14671 828-1176, C935L;R936S;Q939R)
# In short: as §1
# PUM1 PUF domain R3-LFA = PUM1 PUF domain R3-LFA (Homo sapiens, UniProt Q14671 828-1176, C935L;R936F;Q939A)
# In short: as §1
# PUM1 PUF domain R7-RML = PUM1 PUF domain R7-RML (Homo sapiens, UniProt Q14671 828-1176, S1079R;N1080M;E1083L)
# In short: as §1
# PUM1 PUF domain R7-QTR = PUM1 PUF domain R7-QTR (Homo sapiens, UniProt Q14671 828-1176, S1079Q;N1080T;E1083R)
# In short: as §1
sequence,measurement,setting,value
GGCUAGAACUAGUGGAUCCCCCGGCGCCCGGCGGCUCGAGCCCGGGUAAGUGUAAAUUGUCUGCAUGCCGCCGGGCGCCAUGCCUGCAGGUCGACUCUAGAAAACAUG,binding signal,PUM1 PUF domain R1-RRK,2.68 log2 enrichment (interaction score)
same,binding signal,PUM1 PUF domain R1-KFR,3.96 log2 enrichment (interaction score)
GGCUAGAACUAGUGGAUCCCCCGGCGCCCGGCGGCUCGAGCCCGGGUAAGUGUAAAUCGUCUGCAUGCCGCCGGGCGCCAUGCCUGCAGGUCGACUCUAGAAAACAUG,binding signal,PUM1 PUF domain R1-RRK,2.94 log2 enrichment (interaction score)
same,binding signal,PUM1 PUF domain R1-TVR,3.55 log2 enrichment (interaction score)
GGCUAGAACUAGUGGAUCCCCCGGCGCCCGGCGGCUCGAGCCCGGGUAAGUGUAUAUAGUCUGCAUGCCGCCGGGCGCCAUGCCUGCAGGUCGACUCUAGAAAACAUG,binding signal,PUM1 PUF domain R4-NFS,3.51 log2 enrichment (interaction score)
GGCUAGAACUAGUGGAUCCCCCGGCGCCCGGCGGCUCGAGCCCGGGUAAGUGUAAAUAGUCUGCAUGCCGCCGGGCGCCAUGCCUGCAGGUCGACUCUAGAAAACAUG,binding signal,PUM1 PUF domain R6-GFA,2.37 log2 enrichment (interaction score)
same,binding signal,PUM1 PUF domain R6-MYS,4.63 log2 enrichment (interaction score)
same,binding signal,PUM1 PUF domain R5-PMG,0.4 log2 enrichment (interaction score)
same,binding signal,PUM1 PUF domain R8-RHE,2.1 log2 enrichment (interaction score)
same,binding signal,PUM1 PUF domain R8-RWG,5.92 log2 enrichment (interaction score)
same,binding signal,PUM1 PUF domain R8-CHP,0.7 log2 enrichment (interaction score)
same,binding signal,PUM1 PUF domain R4-ERC,4.37 log2 enrichment (interaction score)
same,binding signal,PUM1 PUF domain R3-CPG,2.95 log2 enrichment (interaction score)
same,binding signal,PUM1 PUF domain R8-RQR,0.6 log2 enrichment (interaction score)
GGCUAGAACUAGUGGAUCCCCCGGCGCCCGGCGGCUCGAGCCCGGGUAAGUGUUAAUAGUCUGCAUGCCGCCGGGCGCCAUGCCUGCAGGUCGACUCUAGAAAACAUG,binding signal,PUM1 PUF domain R5-PMG,3.73 log2 enrichment (interaction score)
same,binding signal,PUM1 PUF domain R5-RNE,3.73 log2 enrichment (interaction score)
GGCUAGAACUAGUGGAUCCCCCGGCGCCCGGCGGCUCGAGCCCGGGUAAGUGUAAGUAGUCUGCAUGCCGCCGGGCGCCAUGCCUGCAGGUCGACUCUAGAAAACAUG,binding signal,PUM1 PUF domain R3-LSR,5.61 log2 enrichment (interaction score)
same,binding signal,PUM1 PUF domain R3-LFA,4.36 log2 enrichment (interaction score)
GGCUAGAACUAGUGGAUCCCCCGGCGCCCGGCGGCUCGAGCCCGGGUAAGUGUAAUUAGUCUGCAUGCCGCCGGGCGCCAUGCCUGCAGGUCGACUCUAGAAAACAUG,binding signal,PUM1 PUF domain R3-LSR,4.8 log2 enrichment (interaction score)
same,binding signal,PUM1 PUF domain R3-LFA,2.26 log2 enrichment (interaction score)
GGCUAGAACUAGUGGAUCCCCCGGCGCCCGGCGGCUCGAGCCCGGGUAAGUUUAAAUAGUCUGCAUGCCGCCGGGCGCCAUGCCUGCAGGUCGACUCUAGAAAACAUG,binding signal,PUM1 PUF domain R7-RML,2.71 log2 enrichment (interaction score)
same,binding signal,PUM1 PUF domain R7-QTR,2.39 log2 enrichment (interaction score)
GGCUAGAACUAGUGGAUCCCCCGGCGCCCGGCGGCUCGAGCCCGGGUAAGCGUAAAUAGUCUGCAUGCCGCCGGGCGCCAUGCCUGCAGGUCGACUCUAGAAAACAUG,binding signal,PUM1 PUF domain R8-RHE,3.02 log2 enrichment (interaction score)
same,binding signal,PUM1 PUF domain R8-RWG,6.94 log2 enrichment (interaction score)
same,binding signal,PUM1 PUF domain R8-CHP,2.6 log2 enrichment (interaction score)
same,binding signal,PUM1 PUF domain R8-RQR,3.05 log2 enrichment (interaction score)
GGCUAGAACUAGUGGAUCCCCCGGCGCCCGGCGGCUCGAGCCCGGGUAAGUGUCAAUAGUCUGCAUGCCGCCGGGCGCCAUGCCUGCAGGUCGACUCUAGAAAACAUG,binding signal,PUM1 PUF domain R5-RNE,2.14 log2 enrichment (interaction score)
GGCUAGAACUAGUGGAUCCCCCGGCGCCCGGCGGCUCGAGCCCGGGUAAGUGUACAUAGUCUGCAUGCCGCCGGGCGCCAUGCCUGCAGGUCGACUCUAGAAAACAUG,binding signal,PUM1 PUF domain R4-ERC,0.16 log2 enrichment (interaction score)
